Reference: PubChem BioAssay (EPA / NIEHS)
Calls of active or inactive are those of the source. Rule for the calls: active = hit-call score of the fitted dose curve at least 0.9, where 1 is the maximum; inactive = score below 0.9.

biological target: CCAAT/enhancer-binding protein beta (Homo sapiens) (UniProt P17676); test: ATG_C_EBP_CIS: Attagene CIS-FACTORIAL HepG2 Assay for human CCAAT/Enhancer Binding Protein (C/EBP) beta (AID 2282927); conditions: HepG2 Attagene cis-factorial transcription factor reporter; actives raise or lower the signal
Method: ATG_CIS is a cell-based, multiplexed-readout assay that uses HepG2, a human liver cell line, with measurements taken at 24 hours after chemical dosing in a 24-well plate.ATG_C_EBP_CIS is one of 52 assay component(s) measured or calculated from the ATG_CIS assay. It is designed to make measurements of mRNA induction, a form of inducible reporter, as detected with fluorescence intensity signals by Reverse transcription polymerase chain reaction (RT-PCR) and Capillary electrophoresis technology.Data from the assay component ATG_C_EBP_CIS was analyzed into 1 assay endpoint. This assay endpoint, ATG_C_EBP_CIS, was analyzed with bidirectional fitting relative to DMSO as the negative control and baseline of activity. Using a type of inducible reporter, measures of mRNA for gain or loss-of-signal activity can be used to understand the reporter gene at the transcription factor-level as they relate to the gene CEBPB. Furthermore, this assay endpoint can be referred to as a primary readout, because this assay has produced multiple assay endpoints where this one serves a reporter gene function. To generalize the intended target to other relatable targets, this assay endpoint is annotated to the dna binding intended target family, where the subfamily is basic leucine zipper.
Human liver HepG2 cells are transiently transfected with multiple reporter transcription units (MRTUs) in 6-well plates using FuGene 6 reagent (Roche; 3 ml FuGene/1 mg DNA). The MRTU constructs are regulated by a cis-regulating element (promoter). […] A major difference between the CIS and TRANS system is that in CIS activities of endogenous TFs are measured, whereas the TRANS assay evaluates changes in activities of exogenous, chimeric NR-Gal4 proteins. […] At the end of 24 hour incubation, total RNA was isolated using TriZol reagent (Invitrogen). The isolated RNA is then reverse-transcribed using oligo(dT) primer and Mo-MLV reverse transcriptase (Invitrogen) with DNAse I (Ambion) treatment for 30 min. The one-tenth of the produced cDNA was amplified by PCR using Taq DNA polymerase (Invitrogen) and two reporter sequence-specific primers. The PCR products were fluorescently labeled by primer extension with 6-arboxyfluorescein (6-FAM) 5'-labeled reporter sequence-specific primer (2 min at 95 C, 20 s at 68 C and 10 min at 72 C) and these products were digested with 5U of HpaI (New England Biolabs) for 2h at 37 C. The fragments were purified using Qiaquick PCR columns (Qiagen), analyzed on an ABI 3130xL genetic analyzer (Applied Biosystems) with peak positions identified by using a set of X-rhodamine (ROX)-labeled MapMarker1000 molecular weight standards (BioVentures). The raw capillary electrophoresis data was processed using Attagraph software (Attagene).

CCAAT/enhancer-binding protein beta (Homo sapiens), sequence (P17676 whole entry, looked up): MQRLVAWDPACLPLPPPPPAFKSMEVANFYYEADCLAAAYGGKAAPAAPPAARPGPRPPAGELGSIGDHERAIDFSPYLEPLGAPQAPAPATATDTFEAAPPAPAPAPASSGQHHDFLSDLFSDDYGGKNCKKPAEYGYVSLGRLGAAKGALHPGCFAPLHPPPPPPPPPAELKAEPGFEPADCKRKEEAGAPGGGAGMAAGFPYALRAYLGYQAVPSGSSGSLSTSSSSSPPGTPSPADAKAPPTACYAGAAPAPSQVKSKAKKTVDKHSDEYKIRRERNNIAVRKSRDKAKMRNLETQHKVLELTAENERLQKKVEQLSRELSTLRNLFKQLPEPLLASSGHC

outcome, inactive:
C1=CCCC1, Nc1ccc(-c2ccc(F)cc2)cc1, CCOC(=O)N1CCC(=C2c3ccc(Cl)cc3CCc3cccnc32)CC1, CCCCCCCCCCCCCCCCCC#N, c1ccc2c(c1)ccc1ncccc12, CCCCC(CC)COCC1CO1 (stereo not given), CC(C)(Oc1ccc(C2CC2(Cl)Cl)cc1)C(=O)O (stereo not given), CCC(C)OC(=O)c1ccc(O)cc1 (stereo not given), O=C1c2cccc(O)c2C(=O)c2c(O)cc(CO)cc21, OC1OCCOC1O (stereo not given), NC(=O)OCC(COC(N)=O)c1ccccc1, CCOC(=O)CC, Cc1ccc(N/N=c2\c(=O)cc/c(=N/Nc3ccc(S(=O)(=O)O)cc3)c2=O)c(C)c1, CCCNC(=O)NS(=O)(=O)c1ccc(Cl)cc1, CC(C)c1ccc(C=O)cc1, C=CCOc1c(Br)cc(Br)cc1Br, NNC(=O)c1cccc(C(=O)NN)c1, O=C1CCC(=O)N1Cl, COc1cc(NC(=O)CC(C)=O)c(OC)cc1Cl, O=C(c1ccccc1)c1ccc(O)c(O)c1O, [Cl][Nd]([Cl])[Cl], C(=CC=Nc1ccccc1)C=CNc1ccccc1, CCC(CC)C(=O)O, CC(C)(C)c1ccc(N)cc1, O=C1CCCC1, CC(C)=CCC/C(C)=C\C#N, O=c1cc[nH]c(=S)[nH]1, O=[N+]([O-])C1(Br)COCOC1, CCCOCCOCCOCCO, Nc1ccc(Oc2ccc(N)c(N)c2)cc1, CC(=O)CC(N)=O, CC[C@H]1OC(=O)[C@H](C)[C@@H](O[C@H]2C[C@@](C)(OC)[C@@H](O)[C@H](C)O2)[C@H](C)[C@@H](O[C@@H]2O[C@H](C)C[C@H](N(C)C)[C@H]2O)[C@](C)(O)C[C@@H](C)C(=NOCOCCOC)[C@H](C)[C@@H](O)[C@]1(C)O, Cc1cc(=O)n(-c2ccccc2)n1C, O=Cc1ccc(CO)o1, COc1ccc(C(Cl)=C(c2ccc(OC)cc2)c2ccc(OC)cc2)cc1, O=S(=O)(O)CC(O)CCl (stereo not given), N[C@H]1C(O)O[C@H](CO)[C@H](O)[C@@H]1O (stereo not given in full), Cc1ccc(OC(=O)CC(C)C)cc1, O=C(C(Cl)Cl)N1CCOC12CCCCC2, C[Si](C)O[Si](C)(C)O[Si](C)(C)O[Si](C)C
